Experimental data taken from PubChem BioAssay (NCATS).
Records with an inconclusive call do not appear. Calls of active or inactive are those of the source. Unless noted, calls follow the shape of the dose curve; as a rule, active = well fitted curve in the direction sought with a large enough effect; inconclusive = small, poorly fitted or top-dose-only effect, or another doubt; inactive = no such curve, though single readings can be large; an effect the other way counts as inactive or inconclusive.

Key:
[1] = target: T1, Hexokinase-4 (Homo sapiens) + Glucokinase regulatory protein (Homo sapiens) (UniProt P35557+Q14397); assay: qHTS assay for inhibitors of recombinant human GCK-GKRP interaction: Diaphorase-coupled assay (AID 743205); conditions: G6PDH/diaphorase resorufin fluorescence; series mostly up to 57.5 µM
T1 sequence (P35557 whole entry, looked up): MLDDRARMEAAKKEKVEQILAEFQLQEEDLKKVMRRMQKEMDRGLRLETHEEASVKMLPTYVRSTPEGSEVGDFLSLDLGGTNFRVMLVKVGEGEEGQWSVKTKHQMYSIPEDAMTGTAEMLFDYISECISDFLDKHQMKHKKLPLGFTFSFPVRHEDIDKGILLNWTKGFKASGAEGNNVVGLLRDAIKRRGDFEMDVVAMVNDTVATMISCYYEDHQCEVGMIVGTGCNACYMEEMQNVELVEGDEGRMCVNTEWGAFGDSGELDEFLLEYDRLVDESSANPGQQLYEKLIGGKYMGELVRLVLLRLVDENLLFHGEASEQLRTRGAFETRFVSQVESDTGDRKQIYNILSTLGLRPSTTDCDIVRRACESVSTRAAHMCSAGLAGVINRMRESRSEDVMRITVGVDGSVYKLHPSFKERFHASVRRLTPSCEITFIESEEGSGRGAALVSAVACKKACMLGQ
T1 sequence (Q14397 whole entry, looked up): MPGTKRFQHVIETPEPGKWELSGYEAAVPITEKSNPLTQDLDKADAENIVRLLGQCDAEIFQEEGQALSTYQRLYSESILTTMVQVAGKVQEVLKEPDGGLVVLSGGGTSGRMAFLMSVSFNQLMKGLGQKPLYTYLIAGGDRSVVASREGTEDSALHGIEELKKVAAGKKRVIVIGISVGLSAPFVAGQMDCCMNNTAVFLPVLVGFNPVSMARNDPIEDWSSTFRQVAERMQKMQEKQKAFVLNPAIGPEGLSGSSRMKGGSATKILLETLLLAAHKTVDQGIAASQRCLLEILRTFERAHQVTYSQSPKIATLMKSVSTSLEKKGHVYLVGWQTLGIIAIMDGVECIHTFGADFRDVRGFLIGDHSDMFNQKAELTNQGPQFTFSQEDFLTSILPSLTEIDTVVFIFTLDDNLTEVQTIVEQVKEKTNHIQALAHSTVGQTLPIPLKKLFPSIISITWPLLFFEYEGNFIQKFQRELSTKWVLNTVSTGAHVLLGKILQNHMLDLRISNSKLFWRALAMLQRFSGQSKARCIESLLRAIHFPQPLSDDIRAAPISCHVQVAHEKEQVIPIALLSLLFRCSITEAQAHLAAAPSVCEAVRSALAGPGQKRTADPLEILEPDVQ
Method in brief: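 Resorufin fluorescence (525/590 nm), read each minute over 30 min, reports GCK activity coupled via G6PDH and diaphorase. Reaction: 10 nM GST-GCK, 10 nM FLAG-GKRP, 5 mM glucose, 0.4 mM ATP, 0.15 mM NADP+, 0.1 mM resazurin.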

[2] = target: T1, Hexokinase-4 (Homo sapiens) + Glucokinase regulatory protein (Homo sapiens); assay: qHTS assay for inhibitors of recombinant human GCK-GKRP interaction: ADP-Glo assay (AID 743206); conditions: ADP-Glo luminescence, 60 min; series mostly up to 76.9 µM;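 also: plate controls were DMSO plus enzyme for no effect and no enzyme for full effect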
Method in brief: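 Pin-transferred compounds meet a 15 nM GST-GCK/15 nM FLAG-GKRP/2 uM S6P mix (dispense concentrations). ATP is then added to 0.4 mM final with 5 mM glucose, and the reaction runs 60 min at room temperature. ADP is quantified luminescently.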

[3] = target: T1, Hexokinase-4 (Homo sapiens) + Glucokinase regulatory protein (Homo sapiens); assay: qHTS assay for inhibitors of recombinant human GCK-GKRP interaction: HTRF assay (AID 743207); conditions: recombinant GCK-GKRP HTRF binding, 60 min, with sorbitol-6-phosphate; series mostly up to 57.5 µM;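 also: 0% = DMSO with GCK present and -100% = DMSO wells lacking GCK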
Method in brief: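 HTRF read-out (ex 320 nm; 615/665 nm emission) after 60 min RT equilibration of 5 nM GST-GCK, 5 nM FLAG-GKRP, 2 uM S6P, compound and anti-FLAG/anti-GST detection antibodies; signal normalized between DMSO wells with and without GCK.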

[4] = qHTS Assay for Identifying Gametocytocidal Compounds (AID 743244); also: potency is read from the fitted curve at half-maximal effect;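 as to max response: % is scaled to controls: 0 for no effect and ±100 for the full control effect; actives lower the fluorescent signal which means gametocytes are killed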; conditions: P. falciparum 3D7 stage III-V gametocytes, alamarBlue, 72 h; max response: stronger effect = lower value
Method in brief: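 Compounds are pinned into medium, gametocytes (stage III–V, 3D7, 20,000 cells/well) added, and plates held 72 h at 37 °C in 5% CO2. AlamarBlue follows for 24 h before fluorescence reading.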

[5] = qHTS assay for cell viability of HEK293 cells (AID 743288); conditions: ATP luminescence (CellTiter-Glo), 18 h; max response: stronger effect = lower value; also: % is scaled to controls: 0 for no effect and ±100 for the full control effect; nearly all actives have a fitted effect of over 50% in size
Method in brief: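 ATP luminescence (CellTiter-Glo) reports metabolically competent cell number after parental HEK293 cells, 2,000/well, were treated with DMSO-dissolved compounds for 18 h at 37 C; reagent incubation 30 min, room temperature.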

[6] = qHTS assay for cell viability of the p53RE-bla HCT-116 cell line (AID 743292); conditions: p53RE-bla HCT-116 viability, ATP luminescence, 16 h; series mostly up to 95 µM; also: % is scaled to controls: 0 for no effect and ±100 for the full control effect; nearly all actives have a fitted effect of over 55% in size
Method in brief: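 Intracellular ATP of p53RE-bla HCT-116 cells measured by luciferase luminescence following 16 h compound incubation at 37 C; DMSO-only wells served as vehicle controls.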

[7] = qHTS profiling of the MIPE4 collection as inhibitors of Plasmodium falciparum (3D7) proliferation (AID 743344; call rule not given here;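 also: scaled between DMSO vehicle wells and 0.29 µM artemisinin as full inhibition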); conditions: P. falciparum 3D7 in erythrocytes, SYBR Green DNA fluorescence, 72 h; at 28.5 µM (top of the series)
Method in brief: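 Parasite DNA was quantified by SYBR Green I fluorescence (ex 485, em 535 nm) after overnight lysis in saponin/Triton buffer at room temperature. Cultures at 0.3% parasitemia and 2.5% hematocrit were first exposed to compound for 72 h at 37 C; signals were normalised to artemisinin (0.29 uM) and vehicle wells.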

O=C1NC(=O)c2cc(Nc3ccccc3)c(Nc3ccccc3)cc21
inactive: Potency [1] | Potency [2] | Potency [3] | max response [4] 5.21%

O=c1oc(Cl)c(Cl)c2ccccc12
inactive: Potency [1] | Potency [2] | Potency [3] | max response [4] 31%

C#CCn1c(=O)c2c(ncn2C)n(C)c1=O
inactive: Potency [1] | Potency [2] | Potency [3] | max response [4] 7.96%

Nc1ncnc2c1c(-c1ccc(Oc3ccccc3)cc1)cn2C1CCCC1
inactive: Potency [1] | Potency [2] | Potency [3] | max response [4] 4.42%

c1ccc2nc(C3=NCCN3)ccc2c1
inactive: Potency [1] | Potency [2] | Potency [3] | max response [4] 12%

CCSC(=N)N
inactive: Potency [1] | Potency [2] | Potency [3] | max response [4] 12.9%

N[C@@H](Cc1ccc(F)cc1)C(=O)O
inactive: Potency [1] | Potency [2] | Potency [3] | max response [4] 19.5%

CC(C)C[C@H](NC(=O)[C@H](O)[C@H](N)Cc1ccccc1)C(=O)O
inactive: Potency [1] | Potency [2] | Potency [3] | max response [4] 2.38%

COC(=O)C(N)Cc1ccc(Cl)cc1 (stereo unspecified)
inactive: Potency [1] | Potency [2] | Potency [3] | max response [4] 4.72%

CCCCC[C@H](CC(=O)NO)C(=O)N[C@H](C(=O)N1CCC[C@H]1CO)C(C)C
inactive: Potency [1] | Potency [2] | Potency [3] | max response [4] 14.1%

c1ccc2c(c1)CC(N1CCN(c3cccc4c3OCCO4)CC1)C2
inactive: Potency [1] | Potency [2] | Potency [3] | max response [4] 9.97%

CC(=O)NCCc1c[nH]c2ccc(O)cc12
inactive: Potency [1] | Potency [2] | Potency [3] | max response [4] 28.4%

NC1(C(=O)O)CCCCC1
inactive: Potency [1] | Potency [2] | Potency [3] | max response [4] 26.2%

CC(O)C(O)[C@H]1CNc2nc(N)[nH]c(=O)c2N1 (stereo partly specified)
inactive: Potency [1] | Potency [2] | Potency [3] | max response [4] 8.13%

CC(C)(C)c1cc(/C=C(\C#N)C(N)=S)cc(C(C)(C)C)c1O
inactive: Potency [1] | Potency [2] | Potency [3] | max response [4] 6.59%

NC(=Nc1ccccc1)NC(=O)c1nc(Cl)c(N)nc1N
inactive: Potency [1] | Potency [2] | Potency [3] | max response [4] 12.9%

NCCNS(=O)(=O)c1cccc2c(Cl)cccc12
active: Potency [4] 3160 nM
inactive: Potency [1] | Potency [2] | Potency [3]

COc1ccccc1N1CCN(CCCCNC(=O)c2ccc3ccccc3c2)CC1
inactive: Potency [1] | Potency [2] | Potency [3] | max response [4] 17.6%

Cn1c(=O)[nH]c2ncn(C)c2c1=O
inactive: Potency [1] | Potency [2] | Potency [3] | max response [4] 2.01%

N=C(N)SCCN
inactive: Potency [1] | Potency [2] | Potency [3] | max response [4] -1.63%

Cc1nc2n(c(=O)c1CCN1CCC(c3noc4cc(F)ccc34)CC1)CCCC2O (stereo unspecified)
inactive: Potency [1] | Potency [2] | Potency [3] | max response [4] 7.08%

COc1ccccc1N1CCN(CCN(C(=O)c2ccc(F)cc2)c2ccccn2)CC1
inactive: Potency [1] | Potency [2] | Potency [3] | max response [4] 23.7%

O=c1cc(-c2ccccc2F)[nH]c2cc3c(cc12)OCO3
inactive: Potency [1] | Potency [2] | Potency [3] | max response [4] 15.8%

CC(C)(CO)Cc1cc(C(C)(C)C)c(O)c(C(C)(C)C)c1
inactive: Potency [1] | Potency [2] | Potency [3] | max response [4] 9.64%

O=C1OC(=O)C2C3CCC(O3)C12 (stereo unspecified)
inactive: Potency [1] | Potency [2] | Potency [3] | max response [4] 26.3%

Oc1cc2c(cc1O)C(c1ccccc1)CNCC2 (stereo unspecified)
inactive: Potency [1] | Potency [2] | Potency [3] | max response [4] 20.1%

CCCCCCCCCCC/C=C\C(C)(C)/C=C\CCCC(=O)O
inactive: Potency [1] | Potency [2] | Potency [3] | max response [4] 11.6%

CCCn1c(=O)c2[nH]c(-c3ccc(S(=O)(=O)O)cc3)nc2n(CCC)c1=O
inactive: Potency [1] | Potency [2] | Potency [3] | max response [4] 27.3%

N=C(N)c1ccc(OCCCCCOc2ccc(C(=N)N)cc2)cc1 (tested in a mixture with another compound)
inactive: Potency [1] | Potency [2] | Potency [3]
active: Potency [4] 562 nM

NC1(C(=O)O)CCc2cc(C(=O)O)ccc21 (stereo unspecified)
inactive: Potency [1] | Potency [2] | Potency [3] | max response [4] 9.78%

O=C(O)C1CN(CCCP(=O)(O)O)CCN1 (stereo unspecified)
inactive: Potency [1] | Potency [2] | Potency [3] | max response [4] -7.29%

Nc1ncnc2c1ncn2C1CCCC1
inactive: Potency [1] | Potency [2] | Potency [3] | max response [4] 29.2%

CC(N)(Cc1ccc(O)cc1)C(=O)O (stereo unspecified)
inactive: Potency [1] | Potency [2] | Potency [3] | max response [4] -28.2%

NC(N)=NC(N)=Nc1cccc(Cl)c1
inactive: Potency [1] | Potency [2] | Potency [3] | max response [4] 35.4%

Nc1ccc(-c2ccc3ccccc3n2)cc1
inactive: Potency [1] | Potency [2] | Potency [3] | max response [4] 11.1%

Nc1ncnc2c1nc(Sc1ccc(Cl)cc1)n2[C@H]1OC2COP(=O)(O)O[C@@H]2C1O (stereo partly specified)
inactive: Potency [1] | Potency [2] | Potency [3] | max response [4] 39.2%

CCCCCCCCCCC(C)(C)C(=O)Nc1c(OC)cc(OC)cc1OC
inactive: Potency [1] | Potency [2] | Potency [3] | max response [4] -6%

CCCCCCC(=O)OC1CC(C)(C)NC(C)(C)C1
inactive: Potency [1] | Potency [2] | Potency [3] | max response [4] -4.67%

CCN1C(=O)C=CC1=O
inactive: Potency [1] | Potency [2] | Potency [3] | max response [4] 14.2%

Cc1nc2c(OCc3ccccc3)cccn2c1CC#N
inactive: Potency [1] | Potency [2] | Potency [3] | max response [4] 18.4%

N=C(N)SCCc1cnc[nH]1
inactive: Potency [1] | Potency [2] | Potency [3] | max response [4] 9.89%

CCCn1c(=O)c2[nH]c(C3CCCC3)nc2n(CCC)c1=O
inactive: Potency [1] | Potency [2] | Potency [3] | max response [4] 13.8%

NC1C=CC=C(C(=O)O)C1 (stereo unspecified)
inactive: Potency [1] | Potency [2] | Potency [3] | max response [4] -5.22%

CC[N+](CC)(CC)CC(=O)Nc1c(C)cccc1C
inactive: Potency [1] | Potency [2] | Potency [3] | max response [4] 14.2%

CSC(N)=NCCC[C@H](N)C(=O)O
inactive: Potency [1] | Potency [2] | Potency [3] | max response [4] 9.52%

CCCCCCCCCCCCCCCCCCOC[C@H](COP(=O)([O-])OCC[N+](C)(C)C)OC
inactive: Potency [1] | Potency [2] | Potency [3] | max response [4] 10.4%

O=C(O)/C=C/c1ccc(O)c(O)c1
inactive: Potency [1] | Potency [2] | Potency [3] | max response [4] 8.93%

O=C(O)/C(=C/c1c(C(=O)O)[nH]c2cc(Cl)cc(Cl)c12)c1ccccc1
inactive: Potency [1] | Potency [2] | Potency [3] | max response [4] 2.21%

CN1CC(O)C(O)C(O)C1CO (stereo unspecified)
inactive: Potency [1] | Potency [2] | Potency [3] | max response [4] 11.6%

Nc1ncnc2c1ncn2C1CCCO1 (stereo unspecified)
inactive: Potency [1] | Potency [2] | Potency [3] | max response [4] -5.04%

CN(C)C(=O)/N=N/C(=O)N(C)C
inactive: Potency [1] | Potency [2] | Potency [3] | max response [4] -1.96%

O=C(O)c1cc2cc(F)ccc2[nH]1
inactive: Potency [1] | Potency [2] | Potency [3] | max response [4] 5.51%

O=c1ccn([C@@H]2O[C@H](COP(=O)(O)OP(=O)(O)O)[C@@H](O)[C@H]2O)c(=O)[nH]1
inactive: Potency [1] | Potency [2] | Potency [3] | max response [4] 17.2%

CCCCCCCC/C=C\CCCCCCCC(=O)NCCc1ccc(O)c(O)c1
inactive: Potency [1] | Potency [2] | Potency [3] | max response [4] 7.46%

Nc1ccc2c3c(cccc13)C(=O)NC2=O
inactive: Potency [1] | Potency [2] | Potency [3] | max response [4] 4.5%

COc1cccc(OC)c1OCCNCC1CSc2ccccc2O1 (stereo unspecified)
inactive: Potency [1] | Potency [2] | Potency [3] | max response [4] 8.7%

O=C(O)c1cccnc1C(=O)O
inactive: Potency [1] | Potency [2] | Potency [3] | max response [4] 4.44%

CC1CCN=C(N)S1 (stereo unspecified)
inactive: Potency [1] | Potency [2] | Potency [3] | max response [4] -7.18%

COc1cc2c(CCNC(C)=O)c[nH]c2cc1O
inactive: Potency [1] | Potency [2] | Potency [3] | max response [4] 18.4%

NCCCCN
inactive: Potency [1] | Potency [2] | Potency [3] | max response [4] 15.5%

NC(N)=NC(N)=Nc1ccccc1
inactive: Potency [1] | Potency [2] | Potency [3] | max response [4] 28.5%

COc1ccc(-c2ccc(N)[n+](CCCC(=O)O)n2)cc1
inactive: Potency [1] | Potency [2] | Potency [3] | max response [4] 23.8%

NC(=O)c1ccccc1
inactive: Potency [1] | Potency [2] | Potency [3] | max response [4] -3.76% | max response [5] -1.67% | Potency [6]

O=C1Nc2ccc(I)cc2/C1=C/c1cc(Br)c(O)c(Br)c1
inactive: Potency [1] | Potency [2] | max response [4] -8.13%

OC[C@H]1O[C@@H](n2cnc3cncnc32)[C@H](O)[C@@H]1O
inactive: Potency [1] | Potency [2] | max response [4] 19.7%

[N-]=[N+]=Nc1ccc(C(=O)CSC[C@H](NC(=O)CC[C@H](N)C(=O)O)C(=O)NCC(=O)O)cc1
inactive: Potency [1] | Potency [2] | max response [4] 27%

NC(Cc1cccc(-c2ccccc2CP(=O)(O)O)c1)C(=O)O (stereo unspecified)
inactive: Potency [1] | Potency [2] | Potency [3] | max response [4] 13.4%

Cc1nc(N=Nc2ccc(S(=O)(=O)O)cc2S(=O)(=O)O)c(COP(=O)(O)O)c(C=O)c1O
98.1%: parasite growth, % of DMSO control [7]
inactive: Potency [1] | Potency [2] | Potency [3]
